# Screening data as filed in PubChem BioAssay.
# Most compounds without a hit are left out; they make up all but 7.9% or so of the library.
# SW480 rereplic: A quantitative high throughput screen for small molecules that induce DNA re-replication in SW480 colon adenocarcinoma cells | AID 624297, 2012 | SW480 DNA re-replication, Hoechst DNA content imaging, 48 h | 1.8% of 340,000 active | Potency, µM (highest dose often 46.1 µM), for the others: top-dose re-replication activation, usual class: activators; note: % of control where 0% means no effect; nearly all actives have a fitted effect of over 55% in size
#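 250 cells/well; 23 nL cpd via pin tool; 48 hr, 37 C, 5% CO2; Hoechst 40 min; imager read of total nuclear intensity, ex 405/em 500-530 nm.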
# MCF10A rereplic: A quantitative high throughput screen for small molecules that induce DNA re-replication in MCF 10a normal breast cells; MCF 10A DNA re-replication, Hoechst nuclear intensity, 48 h; Potency, µM (titrated, usually from 46.1 µM), for inactives: top-dose activity, positive = re-replication, hits mostly activators; 2.9% of 350,000 active; note: % of control where 0% means no effect; nearly all actives have a fitted effect of over 50% in size
# HT1080-NT tox: qHTS for induction of synthetic lethality in tumor cells producing 2HG: qHTS for the HT-1080-NT fibrosarcoma cell line; HT-1080-NT fibrosarcoma viability, CellTiter-Glo ATP luminescence, 48 h; Potency, µM (top dose mostly 46.1 µM), without a hit: at the highest dose activity, negative = less viability, usual class: cytotoxic; 1.6% of 360,000 active; AID 686970, 2013;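 note: NT is the 2HG producing partner of a matched IDH1 knockdown line; 0% = DMSO-treated cells and -100% = media-only wells without cells; nearly all actives have a fitted effect of over 55% in size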
#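 Compounds were tested in concentration-response format on HT-1080-NT cells for 48 hours at 37 degrees C. Cell viability came from CellTiter-Glo luminescence; curves were classified by r2, response magnitude and activity.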
# KB-3-1 tox: qHTS assay for MDR1-selective chemotherapeutics: Primary screen using the parental adenocarcinoma cell KB-3-1; KB-3-1 viability, CellTiter-Glo ATP luminescence, 72 h; Potency, µM (series often up to 46.1 µM), usual class: cytotoxic; 1.4% of 400,000 active; note: % is set by controls: 0 for no effect and ±100 for the full control effect; nearly all actives have a fitted effect of over 60% in size
#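 Luminescent ATP read-out (CellTiter-Glo) measures survival of drug-naive KB-3-1 cells after 72 h compound exposure at 37 °C. Titration series was screened from lowest to highest concentration, with DMSO vehicle plates as background controls.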
# KB-V1 cytotox: qHTS assay for MDR1-selective chemotherapeutics: Primary screen using the drug-selected MDR subline cells KB-V1; KB-V1 MDR cells viability, CellTiter-Glo, 72 h; Potency, µM (titrated, usually from 46.1 µM), most hits filed as cytotoxic; 3.4% of 400,000 active; AID 1347076, 2019; note: % is set by controls: 0 for no effect and ±100 for the full control effect; nearly all actives have a fitted effect of over 60% in size
#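 Compound-treated KB-V1 multidrug-resistant cells, 72 h, 37 degrees C; viability by CellTiter-Glo. Fitted qHTS curves give the values.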
# HT1080 IDH1KD tx: qHTS for induction of synthetic lethality in tumor cells producing 2HG: qHTS for the HT-1080-IDH1KD cell line; 2% of 360,000 active; Potency, µM (series often up to 46.1 µM), for inactives: at the top dose activity, negative = toxicity, most hits filed as cytotoxic; HT-1080 IDH1 knockdown viability, ATP luminescence, 48 h;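 note: 0% = DMSO wells and -100% = cell-free medium wells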
#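 Viability of IDH1-knockdown HT-1080 fibrosarcoma cells was assessed by CellTiter-Glo after 48 h at 37 °C with titrated compound; concentration-effect curves were classified by fit quality and response size.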
# Active calls of the source: *; i = inactive; ? = inconclusive; · = no result given; [ ] = another dose, or the depositor's remark. Calls come from the whole dose curve; as a rule, active = well fitted curve in the direction sought with a large enough effect; inconclusive = small, poorly fitted or top-dose-only effect, or another doubt; inactive = no such curve, though single readings can be large; an effect the other way counts as inactive or inconclusive. Potency is the fitted concentration of half-maximal effect.
SMILES,SW480 rereplic,MCF10A rereplic,HT1080-NT tox,KB-3-1 tox,KB-V1 cytotox,HT1080 IDH1KD tx
COc1cc(OC)cc(-c2cc3cc4c(cc3cn2)OCO4)c1,2.59µM*,?,0.92µM*,?,?,0.581µM*
CN(C)c1ccc(NC2=C(Cl)C(=O)c3ccccc3C2=O)cc1,2.91µM*,4.11µM*,3.26µM*,?,i,2.31µM*
Cc1ccc(S(=O)(=O)N2CCCN(S(=O)(=O)c3ccc(C(F)(F)F)cc3)CC2)cc1,9.2%,7.31µM*,1.6%,i,?,?
COc1ccc(OCC(Cn2cnc3ccccc32)OC(C)=O)cc1 (stereo unspecified),-12.0%,5.9%,2.0%,i,?,1.8%
CCOC(=O)C1CCN(C(c2cccc(F)c2)c2c(O)cc(C)n(CCOC)c2=O)CC1 (stereo unspecified),·,·,·,i,i,·
Cc1ccc(N2C(N)=C(C#N)C(c3cccs3)C3=C2CC(C)(C)CC3=O)cc1 (stereo unspecified),?,11.8%,-0.2%,?,7.31µM*,-5.3%
CC(CCc1ccccc1)NC(=O)c1ccc(NC(=O)c2ccccc2)cc1 (stereo unspecified),?,?,16.4µM*,i,i,12.2%
CSc1cccc(-n2cc(-c3ccc4c(c3)OCO4)[nH]c2=O)c1,20.6µM*,20.6µM*,?,4.11µM*,7.31µM*,?
N#Cc1c(N)nc2c(c1-c1ccc(F)cc1)CCC2,?,13µM*,15.8%,i,i,10.8%
COc1ccc(Cn2ccc3nc(C)c(C(=O)NCc4ccc(F)cc4)cc3c2=O)cc1,·,·,·,?,i,·
COc1ccc(OCCn2c(=N)n(CCO)c3ccccc32)cc1,-6.8%,1.8%,-4.9%,i,i,-10.1%
Cc1cccc(C(=O)Nc2ccc(NC(=O)c3cccc(C)c3)cc2)c1,·,·,1.5%,?,i,-3.3%
C=C(C)Cc1c(C)c(C#N)c2nc3ccccc3n2c1N1CCCCC1,-6.1%,?,5.5%,i,3.66µM*,-0.2%
CCCNS(=O)(=O)c1ccc(CCC(=O)N2CCN(c3ccc(F)cc3)CC2)cc1,-3.1%,24.2%,1.7%,?,9.2µM*,1.3%
Cc1ccc(Cn2nnc3c(=O)n(CC(=O)NCc4ccco4)cnc32)cc1,?,?,-14.6%,23.1µM*,?,-12.4%
CCOc1ccc(S(=O)(=O)Nc2nc3ccccc3nc2N2CCN(C)CC2)cc1,0.8%,20.1%,-1.4%,i,i,0.5%
O=S(=O)(NCC(Nc1ccc(Cl)cc1)c1ccccc1)c1ccc(Cl)cc1 (stereo unspecified),?,3.26µM*,-29.9%,?,?,?
CCOc1ccc2c(c1)c(=O)c(C(=O)c1ccc3c(c1)OCO3)cn2Cc1cccc(F)c1,·,·,·,i,i,·
O=C1/C(=C/c2ccc([N+](=O)[O-])cc2)Oc2cc(O)ccc21,7.3%,23.0%,-24.7%,i,i,-15.6%
Cc1cc(C)n2ncc(C(=O)NCC(C)C)c2n1,·,·,·,i,i,·
CC(=O)Nc1ccc(S(=O)(=O)NCCc2ccc(F)cc2)cc1,-4.8%,20.1%,-1.4%,i,23.1µM*,-5.0%
COc1cccc(OCC(Cn2cnc3ccccc32)OC(C)=O)c1 (stereo unspecified),0.6%,0.0%,7.0%,i,16.4µM*,5.3%
CSCCC(NS(=O)(=O)c1cccs1)C(=O)NCc1ccc(C)cc1 (stereo unspecified),0.164µM*,3.0%,0.9%,i,?,5.8%
COc1cc(OC)cc(C(=O)Nc2nc(CC(=O)NCc3ccccc3OC)cs2)c1,2.7%,?,-19.5%,i,16.4µM*,-18.0%
Cc1cc(C)c(NC(=O)CSC2=Nc3ccccc3C3=NC(CC(=O)NCc4cccs4)C(=O)N23)c(C)c1 (stereo unspecified),·,·,·,i,i,·
SMILES,SW480 rereplic,MCF10A rereplic,HT1080-NT tox,KB-3-1 tox,KB-V1 cytotox,HT1080 IDH1KD tx
Cc1cc(C(F)F)n2nc(C(=O)Nc3ccc(F)c(Cl)c3)nc2n1,·,·,·,i,i,·
COc1ccccc1N(C)S(=O)(=O)c1ccc(Cl)c(C(=O)NNC(=O)c2ccccc2O)c1,2.9%,12.0%,-4.2%,?,i,-1.4%
CCC(C)C(NC(=O)c1ccccc1)C(=O)Nc1ccc(S(=O)(=O)Nc2cc(C)nc(C)n2)cc1 (stereo unspecified),2.5%,-8.6%,1.7%,i,i,1.4%
CN(C)S(=O)(=O)N1CCC(Oc2ccc(C(=O)N3C[C@H]4CC[C@H]3C4)cc2)CC1,-13.7%,-2.7%,?,·,·,-17.7%
COc1cc(C(=O)NC(c2ccccc2)c2ccccc2)cc(Cl)c1OC,-1.2%,-2.8%,6.8%,i,i,6.8%
O=S(=O)(c1ccccc1)N1CC2CC(Br)C(Br)CC21 (stereo unspecified),·,·,-4.7%,i,i,-4.4%
CCc1ccc(OCc2ccc(C(=O)NCc3ccccn3)o2)cc1,3.7%,25.9%,-22.4%,i,i,-16.3%
O=C(COc1ccc(Br)cc1)N(Cc1ccccc1)c1ccccn1,-2.7%,11.4%,3.0%,i,18.4µM*,-11.1%
Cc1cc(C(=O)CSc2nnc(-c3ccc(Cl)cc3)n2CC2CCCO2)c(C)n1C (stereo unspecified),1.7%,10.0%,0.0%,i,6.51µM*,-7.5%
Cc1ccc(-c2nnc(SCC(=O)N/N=C/c3c(C)nn(-c4ccccc4)c3C)n2-c2ccccc2)cc1,?,?,3.0%,?,14.6µM*,-22.0%
CCOc1ccc2nc(/N=C/c3c(C)[nH]n(-c4ccccc4)c3=O)sc2c1,2.91µM*,-29.1%,0.5%,?,?,-1.1%
CSc1ccc(Cn2c(C)c(C(=O)NCc3cccc(C)c3)sc2=O)cc1,·,·,-9.5%,i,9.2µM*,?
Cc1cc(NC(=O)Nc2ccc(Cl)cc2)no1,17.6%,-13.8%,-7.7%,i,i,0.9%
CSc1ccccc1NC(=O)Nc1cccc(Cl)c1,15.2%,?,6.6%,?,16.4µM*,2.0%
CCCS(=O)(=O)NC(=O)C1(C)CCN(C(=O)c2cncc(Br)c2)C1 (stereo unspecified),·,·,25.7%,i,i,4.4%
Cc1ccn2c(=O)nc(SCC(=O)Nc3cccc4ccccc34)nc2c1,-37.7%,?,-2.2%,i,i,-16.5%
